Screening results: PubChem BioAssay, National Center for Advancing Translational Sciences (NCATS)
DT40 TDP1 CPT: DT40-hTDP1 cell growth loss with CPT | AID 686979 | 420,000 tested, 12% active | chicken DT40 Tdp1-/-;hTDP1 cells + 20 nM CPT, ATP luminescence, 48 h | Potency, µM (doses to about 46.2 µM), without a hit: top-dose activity change, negative = growth inhibition, most hits filed as inhibitors; further: nearly all actives have a fitted effect of over 55% in size
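Chicken DT40 Tdp1-/- cells stably complemented with human TDP1 were seeded at 400 cells/well in medium containing 20 nM camptothecin, exposed to pin-transferred compounds, and grown at 37 °C for at least 48 hr. Viability was read as ATP luminescence.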
ALOX12 inh: inhibitors of human 12S-lipoxygenase ALOX12. purified 12hLO, xylenol orange hydroperoxide absorbance. 580,000 tested, 1.1% active. Potency, µM (top dose mostly 108 µM), for inactives: at the top dose activity change, negative = inhibition, hits mostly inhibitors. P18054
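Purified human 12hLO at 150 nM in 25 mM Hepes, 0.01% Triton X-100, pH 7.0, preincubated 15 min at room temperature with compound. Reaction started with 40 uM arachidonic acid, 30 min at room temperature. Hydroperoxide measured by Fe-xylenol orange, 573/405 nm absorbance ratio.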
Gal4-VP16 FLuc: inhibits Gal4-VP16 luciferase reporter, ROR gamma counter-screen | Drosophila S2 Gal4-VP16 UAS-luciferase, luminescence, 20 h | AID 2546 | 310,000 tested, 3.5% active | Potency, µM (titrated, usually from 53.6 µM), without a hit: at the highest dose activity, negative = inhibition, most hits filed as inhibitors;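 further: Gal4-VP16 expression switched on by copper sulfate through the metallothionein promoter; nearly all actives have a fitted effect of over 50% in size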
RORgamma inh: blocks mouse ROR gamma transcriptional activity; P51450; Drosophila S2 Gal4-RORgamma UAS-luciferase reporter, 20 h; Potency, µM (titrated, usually from 53.6 µM), for inactives: top-dose activity change, negative = inhibition, hits mostly inhibitors; AID 2551; 310,000 tested, 5.4% active; further: nearly all actives have a fitted effect of over 60% in size
Target sequence (P51450 whole entry, looked up, the tested form may be a part): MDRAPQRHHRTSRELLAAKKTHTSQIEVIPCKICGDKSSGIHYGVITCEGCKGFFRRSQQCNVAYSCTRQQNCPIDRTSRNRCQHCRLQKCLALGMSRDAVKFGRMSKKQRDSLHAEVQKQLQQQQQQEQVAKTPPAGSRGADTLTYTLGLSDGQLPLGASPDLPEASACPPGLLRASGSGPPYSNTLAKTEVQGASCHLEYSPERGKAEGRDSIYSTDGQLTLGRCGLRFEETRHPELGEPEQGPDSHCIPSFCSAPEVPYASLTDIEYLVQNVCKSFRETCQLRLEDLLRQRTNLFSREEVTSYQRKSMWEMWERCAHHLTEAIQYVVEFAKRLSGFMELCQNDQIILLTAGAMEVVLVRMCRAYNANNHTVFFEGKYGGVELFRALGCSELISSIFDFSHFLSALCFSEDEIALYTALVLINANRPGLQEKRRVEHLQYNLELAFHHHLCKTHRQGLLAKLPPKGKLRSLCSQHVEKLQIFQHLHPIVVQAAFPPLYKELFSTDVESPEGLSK
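Stable Schneider cell line, Gal4 DNA-binding domain fused to ROR gamma, UAS-luciferase. Cmpd 1 hr RT → CuSO4 700 uM final → 20 hr RT → luciferase reagent 10 min → luminescence.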
ELG1 DNA repair: blocks ELG1-dependent DNA repair in HEK293T cells. HEK293T ELG1-luciferase reporter, luminescence, 16 h; DNA damage induced by 5-fluorouridine. Potency, µM (highest dose often 46.1 µM), for inactives: at the top dose activity change, negative = inhibition, usual class: inhibitors. 330,000 tested, 2.3% active. AID 504467; further: nearly all actives have a fitted effect of over 55% in size
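Luminescence from the luciferase reporter, measured 30 min after ONE-Glo reagent at room temperature, was the read-out. Beforehand, 2,000 cells per well were exposed for 16 hr at 37 °C to 5-fluorouridine together with compound or vehicle.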
DT40 TDP1 no CPT: qHTS for Inhibitors of human tyrosyl-DNA phosphodiesterase 1 (TDP1): qHTS in cells in absence of CPT; DT40 Tdp1-/- hTDP1 cells, no CPT, ATP luminescence, 48 h; Potency, µM (highest dose often 46.2 µM), inactives show at the highest dose activity change, negative = growth inhibition, most hits filed as inhibitors; 420,000 tested, 15% active; further: nearly all actives have a fitted effect of over 55% in size
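Luminescent ATP content (CellTiter-Glo) served as the growth readout. Knockout chicken DT40 cells expressing human TDP1 were exposed to compounds without camptothecin for a minimum 48 hr at 37 °C.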
The depositor's hits bear a star; i = inactive; ? = inconclusive; nt = no result given; ! = not active in a repeat; [ ] = another dose, or the depositor's remark. This is a sample that favours compounds with a hit; in the whole collection about 15% have one here. The call rests on the fitted dose curve; in most records, active means well fitted curve in the direction sought with a large enough effect; inconclusive means small, poorly fitted or top-dose-only effect, or another doubt; inactive means no such curve, though single readings can be large; an effect the other way counts as inactive or inconclusive. On the % scale 0 is the no-effect control and ±100 the full control effect; potency means the concentration at half of the fitted maximal effect.

SMILES	DT40 TDP1 CPT	ALOX12 inh	Gal4-VP16 FLuc	RORgamma inh	ELG1 DNA repair	DT40 TDP1 no CPT
COc1ccc(-c2cc(-c3nnc(COC(=O)C4CC4C)o3)c3ccccc3n2)cc1OC (configuration not stated)	21µM*	-15%	-1%	16%	9.2µM*	16µM*
O=C(CNc1ccccc1)N/N=C/c1cn(-c2ccccc2)nc1-c1ccccc1	8%	0%	1µM*	-4%[10 µM]	-25%	8%
CCC(=O)C1=C(c2ccc(C)cc2)N(C(=O)CC)n2c(Cc3ccc(OC)cc3)nnc2S1	nt	-5%	nt	nt	nt	nt
COc1cc(OC)cc(-c2nc3n(n2)C(c2ccncc2)C2=C(CC(C)(C)CC2=O)N3)c1 (configuration not stated)	nt	30%	nt	nt	nt	nt
O=C(CNC(=O)c1ccc(Cl)cc1Cl)NCc1ccccn1	-1%	0%	nt	nt	13%	-1%
Cc1cc(-n2[nH]c(C)c(C)c2=O)nc(-c2ccccc2O)n1	16µM*	14%	?	11µM*	?	?
O=C1CSC(=S)N1/N=C/C=C/c1ccccc1	-14%	?	?	2.5µM*	7%	-1%
O=C(/C=C/c1ccccc1Cl)Nc1cccc(O)c1	?	-5%	2.5µM*	0.32µM*	?	?
O=c1c(Cl)nc2cc(Cl)ccc2n1CCNc1ncc(C(F)(F)F)cc1Cl	0.52µM*	nt	5µM*	11µM*	?	0.58µM*
CC(C)Oc1ccc(C(=O)CCN2CCCCC2)cc1	?	-21%	6.3µM*	10µM*	11%	?
Cc1cc(C)c2c(=O)cc(C(=O)N(Cc3ccccc3)Cc3ccco3)oc2c1	nt	-11%	nt	nt	nt	nt
COc1ccc(NC(=O)C2CCCN2S(=O)(=O)c2ccc3c(c2)CCC(=O)N3)cc1 (configuration not stated)	0%	398%	0%	-13%	-6%	-18%
CCOCCn1c(N(C)Cc2ccccc2)nc2c1c(=O)[nH]c(=O)n2C	-16%	?	-4%	-13%	3%	-23%
CCOC(=O)C1(CCc2ccccc2)CCN(C(=O)[C@@H]2C[C@@H](C)NC(=S)N2)CC1	-27%	?	?	11µM*	-9%	-16%
COc1ccc(C)cc1NC(=O)Cc1csc(NC(=O)Nc2ccccc2OC)n1	?	1%	nt	nt	nt	16µM*
CCc1ccc2c(c1)NC(c1cccs1)=NC(c1ccc(F)cc1)=N2	23µM*	-9%	nt	nt	nt	23µM*
CCCCn1c(C2CCCCC2)nc2cc3[nH]c(=O)c(C(C)C)nc3cc21	?	4%	1%	1%	-15%	?
COc1cccc(CN2CCC(N(CCc3ccccc3)Cc3ccccc3)CC2)c1OC	?	?	-26%	-8%	?	29µM*
Cc1ccc(S(=O)(=O)N2CCC(C(=O)Nc3ccccc3N3CCCCC3)CC2)cc1	18µM*	4%	-3%	2%	?	?
Cn1c(SCC(=O)Nc2ccccc2)nc2ccccc2c1=O	2.9µM*	16%	?	?	?	?
Cn1c(=O)c2cc(NC(=O)CCc3cccnc3)ccc2n1Cc1ccc(F)cc1	16µM*	2%	nt	nt	nt	?
CCOc1ccc(S(=O)(=O)N(C(C)=O)c2ccc3oc(C)c(C(=O)OC)c3c2)cc1	1.3µM*	-23%	nt	nt	nt	0.58µM*
CSc1ccccc1NC(=O)C1(C)CCN1C(=O)Cc1ccc(-c2ccccc2)cc1 (configuration not stated)	?	2%	nt	nt	nt	18µM*
COc1ccccc1C(=O)N/C(N)=N/c1nc2ccccc2o1	?	1%	?	8.9µM*	?	?
CCOc1ccccc1CN1[C@@H](c2ccc(OC)cc2)CC(C(=O)OC)(C(=O)OC)[C@H]1c1ccccc1	?	-1%	nt	nt	nt	15µM*
SMILES	DT40 TDP1 CPT	ALOX12 inh	Gal4-VP16 FLuc	RORgamma inh	ELG1 DNA repair	DT40 TDP1 no CPT
CCCCCCCCCC[n+]1cccc(C(=O)N(CC)CC)c1	8.2µM*	-9%	-18%	32%	-19%	2.9µM*
Cc1ccc(C(=O)Nc2cccnc2)cc1S(=O)(=O)N1CCCCCC1	?	124%	6%	44%	-7%	?
CCOC(=O)C1CCCN(CCN(C)C)C1 (configuration not stated)	nt	-10%	nt	nt	nt	nt
O=C(CSc1ccc(Cl)cc1)Nc1ccccc1	-11%	6%	nt	nt	nt	-29%
CCCn1c(C)cnc1CC1CCCN(C(=O)c2ccncc2)C1 (configuration not stated)	nt	4%	nt	nt	nt	nt
COc1ccc(-c2c(C)oc3c(C)c(OCCN4CCC(C(N)=O)CC4)ccc3c2=O)cc1	nt	-39%	nt	nt	nt	nt
CCOC(=O)c1cnc2c(OC)cccc2c1N1CCN(c2ccc(OC)cc2)CC1	?	30%	2.2µM*	-5%	?	16µM*
CCCC1Cc2c(sc3nc(SCC(=O)c4ccc(F)cc4)nc(N)c23)CO1 (configuration not stated)	nt	-4%	nt	nt	nt	nt
NC(=S)NNc1cccc(Cl)c1	16µM*	?	16µM*	5.6µM*	-6%	15µM*
O=C(c1ccncc1)N(Cc1ccccc1)Cc1nc2ccccc2c(=O)[nH]1	0%	-5%	-6%	?	-2%	-9%
CC[C@@H](C)C(NC(=O)OC(C)(C)C)c1cn([C@@H](CCC(=O)OC(C)(C)C)C(=O)N2CCN(C(=O)OC(C)(C)C)CC2)nn1 (some centres not stated)	?	?	-6%	0%	?	15µM*
Cc1nc([N+](=O)[O-])c(Sc2nc3ccc([N+](=O)[O-])cc3[nH]2)n1Cc1ccccc1	9.2µM*	-13%	?	16µM*	-33%	8.2µM*
CN(C)CC(=O)N1CCC2(CC1)NCCc1c2[nH]c2ccccc12	nt	18%	nt	nt	nt	nt
OCC1(O)CCCN(Cc2ccccc2Cn2cccn2)C1 (configuration not stated)	nt	2%	nt	nt	nt	nt
CO[C@H]1C(=O)N(C(C)C)[C@H]1C1CCN(Cc2cccc(C#N)c2)CC1	nt	-8%	nt	nt	nt	nt
CC(NC(=O)C1(c2ccccc2)CC1)C12CC3CC(CC(C3)C1)C2 (configuration not stated)	nt	-20%	nt	nt	nt	nt
O=C(CN1CCC(C(=O)N2CCOCC2)CC1)N1CCN(c2ccccc2)CC1	nt	-16%	nt	nt	nt	nt
O=C(c1ccc(F)cc1)N1c2ncnn2C2(CCCCC2)[C@@H]2CCCC[C@@H]21	?	-23%	nt	nt	nt	21µM*
CCOc1ccccc1NC(=O)CSc1ccc2nc(-c3ccccc3)cn2n1	?	?	nt	nt	nt	21µM*
CC(CC(=O)O)CC(=O)NCCN1CCCCC1 (configuration not stated)	nt	7%	nt	nt	nt	nt
COC(=O)c1ccc(OCC2c3cc(OC)c(OC)cc3CCN2C(=O)Cc2ccccc2)cc1 (configuration not stated)	?	-3%	nt	nt	nt	16µM*
